Tg IFNy HTS = blocks Toxoplasma gondii growth in the presence of IFN-gamma; Toxoplasma gondii growth in IFN-gamma-treated host cells; stronger effect = lower value; activity change, negative = inhibition, % (no concentration beside the values); actives 3.8% (n = 69,000); in the data active = activity change below about -70%, passing the limit was not always enough;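 note: host cells are HeLa cells infected with Toxoplasma gondii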
A number is an active result. This excerpt belongs to a sample that is enriched for hits.

`O=C(CCN1CCCO1)N1CCn2nc(C(=O)N3CCCC3)cc2C1` gave Tg IFNy HTS inactive.
`Cc1cccc(NC(=O)C(=O)NCCc2csc(-c3cccc(F)c3)n2)c1` gave Tg IFNy HTS -87.
Screening O=C(C[C@H]1C=C[C@@H](NS(=O)(=O)c2ccc(F)cc2)[C@@H](CO)O1)N1CCc2ccccc2C1 returned Tg IFNy HTS inactive.
Cc1ccc(OCC(=O)Oc2cccc3cccnc23)cc1C was read as Tg IFNy HTS inactive.
For CCc1ccc(Nc2nc(C(=O)NC)nc3ccccc23)cc1 the results were Tg IFNy HTS inactive.
Screening c1ccc2c(NC3=NCCCCS3)cccc2c1 returned Tg IFNy HTS inactive.
COc1ccc2[nH]cc(CCNc3ccc(S(=O)(=O)C4CCCCC4)nn3)c2c1 was read as Tg IFNy HTS inactive.
COC(=O)[C@@H]1C[C@@H](N(C)C)CN1C(=O)c1cccc2cc(C)oc12 was read as Tg IFNy HTS inactive.
Screening O=C(c1ccccc1)N1CCN(C(=O)c2ccccc2)CC1 returned Tg IFNy HTS inactive.
For Cc1ccc(C)c(NC(=O)Cn2ncc3c(N4CCN(c5ccccn5)CC4)ncnc32)c1 the results were Tg IFNy HTS inactive.
COc1cccc(CC(=O)Nc2ccc(-c3nc(Cn4cccn4)c(C)o3)cc2)c1 was read as Tg IFNy HTS inactive.
`OCC#Cc1csc(CN2CCCC(c3nc4ccccc4o3)C2)c1` (centres undefined) gave Tg IFNy HTS inactive.
For Fc1cccnc1O[C@H]1CO[C@@]2(CCCN(c3ncccn3)C2)C1 the results were Tg IFNy HTS inactive.
CCN1CC(CCN2CCOCC2)C(c2ccccc2)(c2ccccc2)C1=O (centres undefined) was read as Tg IFNy HTS inactive.
For O=C(Nc1ccccc1)N1CCC(N2CCN(Cc3ccccc3)C2=O)CC1 the results were Tg IFNy HTS inactive.
CCN1CCC2(CN(c3ncccn3)CC23CCN(Cc2ccccn2)CC3)C1=O (centres undefined) was read as Tg IFNy HTS inactive.
For COc1cc(-c2nnc(C3CCCCC3)o2)ccc1OCc1ccccc1 the results were Tg IFNy HTS -81.
`O=C(O)COc1ccccc1-n1cnnc1-c1ccco1` gave Tg IFNy HTS inactive.
CCCc1ccc(S(=O)(=O)N2CCc3nc(-c4ccc(OC)cc4)sc3C2)cc1 was read as Tg IFNy HTS inactive.
CN(C)CCN1C(=O)CC2C1CCN2S(=O)(=O)c1cccs1 (centres undefined) was read as Tg IFNy HTS inactive.
`Cc1cc(C)n(CC(C)NCc2nc(C3CCCCC3)no2)n1` (centres undefined) gave Tg IFNy HTS inactive.
Cc1nc(C)c(C(=O)N2CC3CCCC(O)(c4cccc(C(F)(F)F)c4)C3C2)s1 (centres undefined) was read as Tg IFNy HTS inactive.
For CCOc1ccc(-c2nc(Cn3nnc(C(=O)Nc4cc(C)cc(C)c4)c3C)c(C)o2)cc1 the results were Tg IFNy HTS inactive.
O=C(c1ccncc1)N1CCCC1c1nc(-c2ccccn2)cc(=O)[nH]1 (centres undefined) was read as Tg IFNy HTS inactive.
CCS(=O)(=O)N1CC[C@H]2O[C@@H](C(=O)N(C)C)CC[C@@H]21 was read as Tg IFNy HTS inactive.
`Cn1cc(C(CNC(=O)Nc2ccc(Br)cc2F)c2cccnc2)c2ccccc21` (centres undefined) gave Tg IFNy HTS inactive.
`Cc1cc(NC(=S)NC(=O)c2cccs2)ccc1-c1cc2ccccc2oc1=O` gave Tg IFNy HTS -80.
Screening COc1ccc(Cc2nn3c(C(=O)c4cccs4)nn(-c4ccccc4)c3nc2=O)cc1 returned Tg IFNy HTS -94.4.
`CS(=O)(=O)n1nc(-c2cccnc2)nc1NCc1ccc(Cl)cc1` gave Tg IFNy HTS inactive.
Screening COC(=O)c1sccc1NC(=S)Nc1ccccc1N1CCOCC1 returned Tg IFNy HTS inactive.
Screening NC(=O)c1csc(-c2cc(NC3CCCC3)nc3[nH]ccc23)n1 returned Tg IFNy HTS -76.
Screening C[C@H](CO)N1C[C@H](C)[C@@H](CN(C)C(=O)[C@H](Cc2ccccc2)N(C)C)OCc2ccccc2-c2c(n(C)c3ccccc23)C1=O returned Tg IFNy HTS inactive.
For O=C(NCCc1ccc(Cl)cc1)C(c1ccccc1)c1ccccc1 the results were Tg IFNy HTS inactive.
Screening Cc1nc2c(c(=O)[nH]1)CCN(C(=O)C(C)n1ncc3ccccc3c1=O)CC2 (centres undefined) returned Tg IFNy HTS inactive.
Screening CC(C)Cn1cnc2nnc3ccc(C(=O)Cc4ccccn4)cc3c21 returned Tg IFNy HTS inactive.
For CNC(=O)c1ccc(-c2cc(NCCO)nc3[nH]ccc23)s1 the results were Tg IFNy HTS inactive.
For Cc1noc(C)c1S(=O)(=O)N(C)C[C@@H]1Oc2c(NC(=O)c3ccc(-c4nccs4)cc3)cccc2C(=O)N([C@H](C)CO)C[C@@H]1C the results were Tg IFNy HTS inactive.
`CCOc1ccc(-c2nc(Cn3nnc(C(=O)Nc4c(C)cccc4C)c3C)c(C)o2)cc1` gave Tg IFNy HTS -94.
COC(=O)c1c(NC(=O)C2COc3ccccc3O2)sc(C)c1-c1ccccc1 (centres undefined) was read as Tg IFNy HTS inactive.
Screening Cc1cc(C)n(CCNC(=O)C(=O)N2c3ccccc3CC2C)c(=O)n1 (centres undefined) returned Tg IFNy HTS inactive.
Screening COc1ccc2c(c1)CCC1C2CC[C@@]2(C)C1CC[C@@H]2O (some centres undefined) returned Tg IFNy HTS inactive.
`c1cc2c3c(c1)c1c(n3CCNC2)CCCC1` gave Tg IFNy HTS inactive.
Screening Nc1ccc(C(=O)Oc2ccccc2)c(O)c1 returned Tg IFNy HTS inactive.
COc1ccc(-c2sncc2-c2ccccc2)cc1 was read as Tg IFNy HTS -109.
Screening CNc1cc2c(Nc3cccc(Br)c3)ncnc2cn1 returned Tg IFNy HTS inactive.
Screening CO[C@@H]1CN(C)C(=O)c2cc(NC(=O)c3cnccn3)ccc2OC[C@H](C)NC[C@H]1C returned Tg IFNy HTS inactive.
O=C(COCc1ccccc1)NCc1cnn2ccccc12 was read as Tg IFNy HTS inactive.
For O=C(NC1Cc2ccccc2C1)c1cncc(Br)c1 the results were Tg IFNy HTS inactive.
For O=C(C[C@@H]1C[C@@H]2C=C[C@H]1C2)N1C[C@H]2C[C@H](O)[C@H](O)C[C@H]2C1 the results were Tg IFNy HTS inactive.
Screening Cc1cccc(-c2nnc(-c3nc(NC(C)c4ccccc4)c4ccccc4n3)o2)c1 (centres undefined) returned Tg IFNy HTS -94.
`COc1cccc(S(=O)(=O)Nc2ccc3c(c2)CCC(=O)N3CC(C)C)c1` gave Tg IFNy HTS inactive.
`CC(=O)N(C/C=C/c1ccccc1)CCO` gave Tg IFNy HTS inactive.
`Cc1ccc(-c2nc3c(s2)CN(S(=O)(=O)c2cccc(Cl)c2C)CC3)cc1` gave Tg IFNy HTS -76.
Screening C[C@H](CO)N1C[C@H](C)[C@@H](CN(C)Cc2cccc(C(F)(F)F)c2)OCc2ccccc2-c2c(n(C)c3ccccc23)C1=O returned Tg IFNy HTS inactive.
`Cc1ccc(NC(=O)Nc2ccc(-c3nc(-c4ccc(C)cc4C)co3)cc2)cc1` gave Tg IFNy HTS inactive.

Screening data: PubChem, Broad Institute
